{
  "source": "the supplement of paper PMC8975748",
  "note": "Counter-ions that a name gives are not always drawn.",
  "data": [
    {"tested_on": "Saccharomyces cerevisiae BY4741 SeMeCo community", "test": "z-score of subpopulation abundance vs DMSO median, subpopulation auxotrophic for HLM; higher = larger share of this subpopulation than in DMSO controls", "conditions": "10 µM; 24 h; SM minimal medium; subpopulation (auxotrophy): HLM", "procedure": "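Fluorescent four-plasmid SeMeCo (self-establishing metabolically cooperating S. cerevisiae BY4741 community; plasmids pH-mRuby2, pL-mWasabi, pU-eCFP, pM-TagRFP657) was grown 24 h in minimal SM medium with each Selleck FDA-approved drug at 10 µM in 384-well plates. Cells were fixed and imaged by high-content confocal microscopy. For each auxotrophic subpopulation (and the prototroph), a z-score gives the deviation from the DMSO vehicle-control population median.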", "values": [
      {"smiles": "C[N+]12CCC(CC1)C(OC(=O)C(O)(c1ccccc1)c1ccccc1)C2", "note": "(stereo not given) [Clidinium Bromide]", "z-score of subpopulation abundance": -0.26},
      {"smiles": "C=CCN1C[C@H](C(=O)N(CCCN(C)C)C(=O)NCC)C[C@@H]2c3cccc4[nH]cc(c34)C[C@H]21", "note": "[Cabergoline]", "z-score of subpopulation abundance": -0.2},
      {"smiles": "CCN1CC2(OC(=O)c3ccccc3NC(C)=O)CCC(OC)C34C1C(CC23)C1(O)CC(OC)C2CC4C1(O)C2OC", "note": "(stereo not given) [Lappaconitine]", "z-score of subpopulation abundance": -0.42},
      {"smiles": "CNC1CC(N)C(O)C(OC2OC(CO)C(O)C3OC4(OC(C(N)CO)C(O)C(O)C4O)OC23)C1O", "note": "(stereo not given) [Hygromycin B]", "z-score of subpopulation abundance": -0.02},
      {"smiles": "C[C@@H]1O[C@@H](O[C@H]2C[C@@H](O)[C@]3(CO)[C@H]4[C@H](O)C[C@]5(C)[C@@H](C6=CC(=O)OC6)CC[C@]5(O)[C@@H]4CC[C@]3(O)C2)[C@H](O)[C@H](O)[C@H]1O", "note": "[Ouabain]", "z-score of subpopulation abundance": -0.79},
      {"smiles": "O=c1[nH]c2ccccc2n1CCCN1CCC(n2c(=O)[nH]c3cc(Cl)ccc32)CC1", "note": "[Domperidone]", "z-score of subpopulation abundance": 1.97},
      {"smiles": "CCC1=C[C@H]2CN3CCc4c([nH]c5ccccc45)[C@](C(=O)OC)(C2)[C@H]13", "note": "[Catharanthine]", "z-score of subpopulation abundance": -0.68},
      {"smiles": "O=C(O[C@H]1C[N+]2(CCCOc3ccccc3)CCC1CC2)C(O)(c1cccs1)c1cccs1", "note": "[Aclidinium Bromide]", "z-score of subpopulation abundance": -0.51},
      {"smiles": "Nc1nc(N)nc(NC2CC2)n1", "note": "[Cyromazine]", "z-score of subpopulation abundance": 0.4},
      {"smiles": "CC(C)N(CCC(C(N)=O)(c1ccccc1)c1ccccn1)C(C)C", "note": "(stereo not given) [Disopyramide]", "z-score of subpopulation abundance": 0.67},
      {"smiles": "C=C(C)[C@H]1Cc2c(ccc3c2O[C@@H]2COc4cc(OC)c(OC)cc4[C@@H]2C3=O)O1", "note": "[Rotenone (Barbasco)]", "z-score of subpopulation abundance": 0.69},
      {"smiles": "C#C[C@]1(O)C=C[C@H]2[C@@H]3CCC4=CC(=O)CC[C@@H]4[C@H]3CC[C@@]21CC", "note": "[Gestodene]", "z-score of subpopulation abundance": -0.9},
      {"smiles": "C[C@H]1O[C@H](O[C@H]2[C@H](O)[C@@H](O)[C@@H](O)[C@H](O)[C@@H]2O)[C@@H](N)C[C@@H]1NC(=N)C(=O)O", "note": "[Kasugamycin hydrochloride]", "z-score of subpopulation abundance": -0.54},
      {"smiles": "C[C@@H]1CC[C@H]2[C@@H](C)C(=O)O[C@@H]3O[C@@]4(C)CC[C@@H]1[C@]32OO4", "note": "[Artemisinin]", "z-score of subpopulation abundance": -0.69},
      {"smiles": "CCCCCCCCCCCCCCCC[n+]1ccccc1", "note": "[Cetylpyridinium Chloride]", "z-score of subpopulation abundance": 67.8},
      {"smiles": "CN1C(=O)COc2c(C(=O)NC3CN4CCC3CC4)cc(Cl)cc21", "note": "(stereo not given) [Azasetron HCl]", "z-score of subpopulation abundance": 1.29},
      {"smiles": "CN[C@@H]1[C@@H](O)[C@@H](O[C@@H]2[C@@H](O)[C@H](O[C@H]3O[C@H]([C@@H](C)O)[C@@H](O)[C@H](O)[C@H]3N)[C@@H](N)C[C@H]2N)OC[C@]1(C)O", "note": "[Geneticin (G418 Sulfate)]", "z-score of subpopulation abundance": -0.13},
      {"smiles": "CN(C)[C@@H]1C(=O)C(C(N)=O)=C(O)[C@@]2(O)C(=O)C3=C(O)c4c(O)cccc4[C@@](C)(O)[C@H]3C[C@@H]12", "note": "[Tetracycline HCl]", "z-score of subpopulation abundance": -0.42},
      {"smiles": "COc1cc2c(cc1OC)C1CC(=O)C(CC(C)C)CN1CC2", "note": "(stereo not given) [Tetrabenazine (Xenazine)]", "z-score of subpopulation abundance": 3.78},
      {"smiles": "CN1[C@@H]2C[C@@H](OC(=O)[C@H](CO)c3ccccc3)C[C@H]1[C@@H]1O[C@@H]12", "note": "[Scopolamine HBr trihydrate]", "z-score of subpopulation abundance": -0.8},
      {"smiles": "NCCc1c[nH]c2ccc(O)cc12", "note": "[Serotonin HCl]", "z-score of subpopulation abundance": -0.77},
      {"smiles": "COc1ccc(C=O)cc1", "note": "[p-Anisaldehyde]", "z-score of subpopulation abundance": -0.78},
      {"smiles": "COc1ccc2[nH]cc(CCN)c2c1", "note": "[5-Methoxytryptamine]", "z-score of subpopulation abundance": 0.21},
      {"smiles": "CC(NC(C)(C)C)C(=O)c1cccc(Cl)c1", "note": "(stereo not given) [Amfebutamone (Bupropion) HCl]", "z-score of subpopulation abundance": 0.09},
      {"smiles": "O=[N+]([O-])C(Br)(CO)CO", "note": "[Bronopol]", "z-score of subpopulation abundance": -0.88},
      {"smiles": "C[CH2][Hg][S]c1ccccc1C(=O)[O-].[Na+]", "note": "[Thimerosal]", "z-score of subpopulation abundance": 131},
      {"smiles": "CCOC(=O)Nc1ccc(NCc2ccc(F)cc2)cc1N", "note": "[Retigabine 2HCl]", "z-score of subpopulation abundance": -0.02},
      {"smiles": "CC[C@H]1[C@@H]2C[C@H]3[C@@H]4N(C)c5ccccc5[C@]45C[C@@H]([C@@H]2[C@H]5O)N3[C@@H]1O", "note": "[Ajmaline]", "z-score of subpopulation abundance": -0.46},
      {"smiles": "CN(C)[C@@H]1C(=O)C(C(N)=O)=C(O)[C@@]2(O)C(=O)C3=C(O)c4c(O)ccc(Cl)c4[C@@](C)(O)[C@H]3C[C@@H]12", "note": "[Chlortetracycline HCl]", "z-score of subpopulation abundance": -0.55},
      {"smiles": "NCC(O)c1ccc(O)cc1", "note": "(racemic) [(+,-)-Octopamine HCl]", "z-score of subpopulation abundance": -0.75},
      {"smiles": "CCN(CC)CCOC(=O)C(O)(c1ccccc1)c1ccccc1", "note": "[Benactyzine hydrochloride]", "z-score of subpopulation abundance": 0.1},
      {"smiles": "CC[C@H]1CN2CC[C@]3(C(=O)Nc4ccccc43)[C@@H]2C[C@@H]1/C(=C\\OC)C(=O)OC", "note": "[Rhynchophylline]", "z-score of subpopulation abundance": 1.16},
      {"smiles": "Cc1cc(C(C#N)c2ccc(Cl)cc2)c(Cl)cc1NC(=O)c1cc(I)cc(I)c1O", "note": "(stereo not given) [Closantel]", "z-score of subpopulation abundance": -0.4},
      {"smiles": "C[N+]1(C)[C@@H]2C[C@@H](OC(=O)[C@H](CO)c3ccccc3)C[C@H]1[C@@H]1O[C@@H]12", "note": "[Methscopolamine]", "z-score of subpopulation abundance": 0.13},
      {"smiles": "O=c1cccc2n1C[C@@H]1CNC[C@H]2C1", "note": "[Cytisine]", "z-score of subpopulation abundance": -0.15},
      {"smiles": "Nc1ccncc1", "note": "[4-Aminopyridine]", "z-score of subpopulation abundance": -0.2},
      {"smiles": "CN(C)[C@@H]1C(=O)C(C(N)=O)=C(O)[C@@]2(O)C(=O)C3=C(O)c4c(O)cccc4[C@@](C)(O)[C@H]3[C@H](O)[C@@H]12", "note": "[Oxytetracycline (Terramycin)]", "z-score of subpopulation abundance": 2.78},
      {"smiles": "CCN(C)C(=O)Oc1cccc([C@H](C)N(C)C)c1", "note": "[Rivastigmine]", "z-score of subpopulation abundance": -0.03},
      {"smiles": "CC(C)(O)C(Cl)(Cl)Cl", "note": "[Chlorobutanol]", "z-score of subpopulation abundance": -0.04},
      {"smiles": "CCOC(=O)Nc1ccc(NCc2ccc(F)cc2)cc1N", "note": "[Retigabine]", "z-score of subpopulation abundance": 0.18}
    ]}
  ]
}
